These results are taken from the supplement of paper PMC3545927.

The other results are listed elsewhere or left out. How many sequences the whole screen found active is unknown.

This assay deals with furin, P09958. The experiment in a line: furin cleavage Z-score vs untreated control; higher = more cleavage, active = 3.5 or more, inactive = 1 or less, 8 variable residues between constant flanks. In a few lines:
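The cleavage Z-score is the log read count relative to furin-free reactions, lowess-adjusted and scaled by median absolute deviation. Counts came from sequencing DNA released from bead-bound 8-mer peptide–cDNA fusions after digestion with purified furin for 7.5, 15 or 30 min.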
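Further: purified furin at 1:10 enzyme:substrate in 50 mM HEPES pH 7.5.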

furin, P09958, sequence (P09958 whole entry, the tested form may be a part): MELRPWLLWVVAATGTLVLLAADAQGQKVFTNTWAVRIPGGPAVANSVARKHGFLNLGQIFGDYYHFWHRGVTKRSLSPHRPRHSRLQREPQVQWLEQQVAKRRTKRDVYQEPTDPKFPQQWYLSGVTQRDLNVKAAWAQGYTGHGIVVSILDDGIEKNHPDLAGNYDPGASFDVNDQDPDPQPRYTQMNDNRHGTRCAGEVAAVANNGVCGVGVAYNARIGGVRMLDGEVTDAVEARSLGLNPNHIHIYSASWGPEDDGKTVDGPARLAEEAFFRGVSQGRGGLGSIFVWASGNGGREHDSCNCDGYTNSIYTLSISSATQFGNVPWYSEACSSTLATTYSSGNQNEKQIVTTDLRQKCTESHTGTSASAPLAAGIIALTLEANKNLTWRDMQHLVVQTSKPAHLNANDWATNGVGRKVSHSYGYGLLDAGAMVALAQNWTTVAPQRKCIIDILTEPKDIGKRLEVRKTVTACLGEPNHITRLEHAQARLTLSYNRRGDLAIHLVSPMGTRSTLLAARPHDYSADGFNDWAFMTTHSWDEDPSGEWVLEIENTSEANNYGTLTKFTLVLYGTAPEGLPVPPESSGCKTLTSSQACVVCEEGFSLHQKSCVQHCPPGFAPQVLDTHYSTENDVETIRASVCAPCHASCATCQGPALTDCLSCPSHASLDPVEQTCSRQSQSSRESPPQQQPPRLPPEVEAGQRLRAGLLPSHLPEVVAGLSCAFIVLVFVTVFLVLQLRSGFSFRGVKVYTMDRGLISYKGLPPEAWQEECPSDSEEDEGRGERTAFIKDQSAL

Take CAVVWCSMSYAGNASASA [HC2028]: the “furin cleavage Z-score” value by setting is: (7.5 min) 0.181 (inactive); (15 min) 0.241 (inactive); (30 min) 0.133 (inactive).
Take CAVQYLYGVGAGNASASA [HC510]: the “furin cleavage Z-score” value is, setting by setting: (7.5 min) -0.596 (inactive); (15 min) -1.07 (inactive); (30 min) -0.127 (inactive).
On the same counts, the results for CANEECSQHLAGNASASA [HC1681] are 0.726 (inactive), 1.58 and -0.0685 (inactive).
Turning to CATTPCSMSWAGNASASA [HC1886], the “furin cleavage Z-score” value (7.5 min) was 0.125 (inactive), the “furin cleavage Z-score” value (15 min) is 0.0823 (inactive) and the “furin cleavage Z-score” value (30 min) is 0.51 (inactive).
On the same counts, the results for CASDFRRRRSAGNASASA [FS-868] are 9.07 (active), 7.71 (active) and 7.52 (active).
For CAAPVRRDRSAGNASASA [FS-977], the “furin cleavage Z-score” value is, setting by setting: (7.5 min) 6.44 (active); (15 min) 6.02 (active); (30 min) 5.28 (active).
For CAFSSREERSAGNASASA [FS-589], the “furin cleavage Z-score” value is, setting by setting: (7.5 min) -0.625 (inactive); (15 min) -0.927 (inactive); (30 min) -2.43 (inactive).
Regarding CADLEDRDRSAGNASASA [HC487], the “furin cleavage Z-score” value is -0.326 (inactive) (7.5 min), -1.64 (inactive) (15 min) and -1.38 (inactive) (30 min).
On the same counts, the results for CAGSSREVRSAGNASASA [FS-29] are 2.81, 4.54 (active) and 4.54 (active).
In the same order, the values of CAGSSRRRRSAGNASASA [FS-1334] are 9.7 (active), 10.8 (active) and 6.42 (active).
Turning to CAGSSRLDRSAGNASASA [FS-1208], the “furin cleavage Z-score” value reads like this: (7.5 min) 1.21; (15 min) 1.38; (30 min) 0.97 (inactive).
As to CALEQALDCEAGNASASA [HC1590], the “furin cleavage Z-score” value is, setting by setting: (7.5 min) -1.94 (inactive); (15 min) 0.416 (inactive); (30 min) -0.45 (inactive).
CAGLVPRGSAAGNASASA [TR1]: the “furin cleavage Z-score” value was 0.366 (inactive) (7.5 min), -0.466 (inactive) (15 min) and -0.254 (inactive) (30 min).
CAMEEQSQHLAGNASASA [HC19]: the “furin cleavage Z-score” value is, setting by setting: (7.5 min) 0.113 (inactive); (15 min) 0.699 (inactive); (30 min) 0.674 (inactive).
Regarding CAAIPLEVIKAGNASASA [HC850], the “furin cleavage Z-score” value is, setting by setting: (7.5 min) -0.209 (inactive); (15 min) 0.792 (inactive); (30 min) -0.386 (inactive).
CANQLRVKRSAGNASASA [FS-554]: the “furin cleavage Z-score” value by setting is: (7.5 min) 5.48 (active); (15 min) 5 (active); (30 min) 3.97 (active).
CALQRRKKKGAGNASASA [FS-1643]: the “furin cleavage Z-score” value by setting is: (7.5 min) -0.863 (inactive); (15 min) -0.718 (inactive); (30 min) 0.433 (inactive).
Take CALQRRVKRSAGNASASA [FS-1463]: the “furin cleavage Z-score” value is, setting by setting: (7.5 min) 3.17; (15 min) 3.78 (active); (30 min) 1.92.
Consider CAGFRRSMDQAGNASASA [FS-2860], for which the “furin cleavage Z-score” value was -0.496 (inactive) (7.5 min), -0.187 (inactive) (15 min) and 0.074 (inactive) (30 min).
In the same order, the values of CAGFRRFKRSAGNASASA [FS-240] are 8.1 (active), 5.19 (active) and 7.05 (active).
In the case of CAPTHYVPESAGNASASA [HC1126], the “furin cleavage Z-score” value was 1.82 (7.5 min), -1.79 (inactive) (15 min) and 0.876 (inactive) (30 min).
CAPSRRVKRSAGNASASA [FS-1149]: the “furin cleavage Z-score” value is 8.11 (active) (7.5 min), 7.59 (active) (15 min) and 5 (active) (30 min).
In the same order, the values of CAEVVTSAWVAGNASASA [HC2203] are -1.33 (inactive), -0.0621 (inactive) and -0.753 (inactive).
As to CASTTSRSACAGNASASA [HC1390], the “furin cleavage Z-score” value reads like this: (7.5 min) 0.133 (inactive); (15 min) -0.0614 (inactive); (30 min) -0.754 (inactive).
In the same order, the values of CALAGLSTLPAGNASASA [HC1048] are 0.519 (inactive), 1.63 and 0.445 (inactive).
Take CALKATCTANAGNASASA [HC1266]: the “furin cleavage Z-score” value was 0.615 (inactive) (7.5 min), 2.96 (15 min) and 1.42 (30 min).
As for CAKLFRVKRSAGNASASA [FS-1220], the “furin cleavage Z-score” value by setting is: (7.5 min) 11.7 (active); (15 min) 10.7 (active); (30 min) 8.14 (active).
Consider CARTGKVKRSAGNASASA [FS-497], for which the “furin cleavage Z-score” value (7.5 min) is 10.7 (active), the “furin cleavage Z-score” value (15 min) is 9.35 (active) and the “furin cleavage Z-score” value (30 min) is 8.07 (active).
Turning to CACWRRMKRSAGNASASA [FS-1113], the “furin cleavage Z-score” value (7.5 min) was 9.77 (active), the “furin cleavage Z-score” value (15 min) was 10.5 (active) and the “furin cleavage Z-score” value (30 min) was 7.93 (active).
In the same order, the values of CAECYDAGCAAGNASASA [HC920] are -0.745 (inactive), 0.00773 (inactive) and -0.466 (inactive).
Turning to CAGCPLPPPKAGNASASA [HC1317], the “furin cleavage Z-score” value was 0.693 (inactive) (7.5 min), -0.374 (inactive) (15 min) and -0.0504 (inactive) (30 min).
As to CAVVPRGVNLAGNASASA [TR7], the “furin cleavage Z-score” value (7.5 min) stood at 1.05, the “furin cleavage Z-score” value (15 min) was -0.803 (inactive) and the “furin cleavage Z-score” value (30 min) is 1.14.
Take CAMEERSQHLAGNASASA [HC10]: the “furin cleavage Z-score” value is -0.0717 (inactive) (7.5 min), -0.428 (inactive) (15 min) and 1.49 (30 min).
As to CALYREFDEMAGNASASA [HC1011], the “furin cleavage Z-score” value is 0.989 (inactive) (7.5 min), 0.494 (inactive) (15 min) and -1.47 (inactive) (30 min).
CAGDSRVMRWAGNASASA [FS-591]: the “furin cleavage Z-score” value (7.5 min) is 0.599 (inactive), the “furin cleavage Z-score” value (15 min) was -0.204 (inactive) and the “furin cleavage Z-score” value (30 min) was 0.578 (inactive).
For the sequence CAGDKELRTGAGNASASA [EK10], the “furin cleavage Z-score” value was -0.528 (inactive) (7.5 min), -3.59 (inactive) (15 min) and -0.0871 (inactive) (30 min).
For CALSPRTFHPAGNASASA [TR5], the “furin cleavage Z-score” value was -0.266 (inactive) (7.5 min), 0.174 (inactive) (15 min) and -0.959 (inactive) (30 min).
On to CAVSPRVKRPAGNASASA [FS-1104], for which the “furin cleavage Z-score” value is, setting by setting: (7.5 min) -1.44 (inactive); (15 min) -0.535 (inactive); (30 min) -0.559 (inactive).
On to CAVSPTHYVPAGNASASA [HC1125], for which the “furin cleavage Z-score” value is, setting by setting: (7.5 min) 0.189 (inactive); (15 min) 0.58 (inactive); (30 min) -0.874 (inactive).
Take CAVSPRVKRRAGNASASA [FS-1105]: the “furin cleavage Z-score” value (7.5 min) is 6.42 (active), the “furin cleavage Z-score” value (15 min) is 5.9 (active) and the “furin cleavage Z-score” value (30 min) was 5.56 (active).
Consider CALSPRVKRIAGNASASA [FS-687], for which the “furin cleavage Z-score” value is, setting by setting: (7.5 min) 8.46 (active); (15 min) 10.4 (active); (30 min) 8.69 (active).
CALVHRVKRRAGNASASA [FS-274]: the “furin cleavage Z-score” value (7.5 min) is 13 (active), the “furin cleavage Z-score” value (15 min) is 14.7 (active) and the “furin cleavage Z-score” value (30 min) is 10.7 (active).
For CALSPRPISYAGNASASA [HC737], the “furin cleavage Z-score” value (7.5 min) is 0.872 (inactive), the “furin cleavage Z-score” value (15 min) was 0.348 (inactive) and the “furin cleavage Z-score” value (30 min) was 0.915 (inactive).
For the sequence CAGDKRVKRRAGNASASA [FS-159], the “furin cleavage Z-score” value by setting is: (7.5 min) 8.54 (active); (15 min) 8.95 (active); (30 min) 8.22 (active).
